Inconclusive results are not listed. Activity calls are given as the source filed them. Calls come from the whole dose curve; as a rule, active = well fitted inhibition curve with a large enough effect; inconclusive = small, poorly fitted or top-dose-only effect; inactive = flat fitted curve, though single readings scatter.
These compounds were tested on P94_40 (assay: qHTS profiling for inhibitors of Plasmodium falciparum proliferation (AID 504749; note: nearly all actives have a fitted effect of over 60% in size;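 for activity, negative = inhibition: 0% = DMSO vehicle and full inhibition = artemisinin control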)). Conditions: P. falciparum in erythrocytes, SYBR Green DNA, 72 h; series mostly up to 28.7 µM; activity, negative = inhibition: at the top concentration.
Outline: (§1)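 SYBR Green fluorescence (ex 485 nm, em 535 nm) reports parasite DNA after 72 h compound exposure of infected red cells at 0.3% parasitemia, 2.5% hematocrit; signal normalized to 0.29 uM artemisinin and vehicle wells.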
Potency is the fitted concentration of half-maximal effect.

Row | Compound | activity, negative = inhibition | Potency
1 | COc1ccc2[nH]cc(CCNC(C)=O)c2c1 | -4.33% (inactive) | –
2 | Clc1ccc2nsnc2c1NC1=NCCN1 | 11.4% (inactive) | –
3 | NC(=O)OCC(COC(N)=O)c1ccccc1 | -0.661% (inactive) | –
4 | Cc1cnc(C(=O)NCCc2ccc(S(=O)(=O)NC(=O)NC3CCCCC3)cc2)cn1 | 2.6% (inactive) | –
5 | CC(C)(Oc1ccc(C2CC2(Cl)Cl)cc1)C(=O)O (stereo not given) | 14.6% (inactive) | –
6 | CN(C)c1nc(N(C)C)nc(N(C)C)n1 | 11.1% [at 12.8 µM] (inactive) | –
7 | CC(=O)OCC(CCn1cnc2cnc(N)nc21)COC(C)=O | 11.4% (inactive) | –
8 | N[C@@H](Cc1c[nH]c2ccc(O)cc12)C(=O)O | 5.16% (inactive) | –
9 | CC[N+](CC)(CC)CCOc1cccc(OCC[N+](CC)(CC)CC)c1OCC[N+](CC)(CC)CC | 7.04% (inactive) | –
10 | NCCCCCC(=O)O | 1.52% [at 12.8 µM] (inactive) | –
11 | O=C1N(c2ccccc2)c2ccccc2C1(Cc1ccncc1)Cc1ccncc1 | -5.34% (inactive) | –
12 | Cc1cc(C(C)(C)C)c(O)c(C)c1CC1=NCCN1 | 8.22% (inactive) | –
13 | Nc1nc2c(ncn2COC(CO)CO)c(=O)[nH]1 | -0.526% [at 12.8 µM] (inactive) | –
14 | CN(C)C(=N)N=C(N)N | 12.6% [at 12.8 µM] (inactive) | –
15 | NC(=O)NO | 7.81% (inactive) | –
16 | NC12CC3CC(CC(C3)C1)C2 | 12.5% (inactive) | –
17 | CC(C)(C)C(=O)Oc1ccc(S(=O)(=O)Nc2ccccc2C(=O)NCC(=O)O)cc1 | -3.34% (inactive) | –
18 | NCCS(=O)(=O)O | 0.785% (inactive) | –
19 | CCCNCC(O)COc1ccccc1C(=O)CCc1ccccc1 (stereo not given) | – | 316 nM (active)
20 | Cn1cnc2c1c(=O)[nH]c(=O)n2C | -3.39% (inactive) | –
21 | C[C@](N)(Cc1ccc(O)c(O)c1)C(=O)O | 8.97% (inactive) | –
22 | NCCc1cnc[nH]1 | 21.9% (inactive) | –

Each compound was assayed on PAD in the same assay as above. Conditions: P. falciparum in erythrocytes, SYBR Green DNA, 72 h; series mostly up to 28.7 µM; activity, negative = inhibition: at the top concentration.
Outline: as §1

Row | Compound | activity, negative = inhibition | Potency
23 | COc1ccc2[nH]cc(CCNC(C)=O)c2c1 | -9.86% (inactive) | –
24 | Clc1ccc2nsnc2c1NC1=NCCN1 | 14.3% (inactive) | –
25 | NC(=O)OCC(COC(N)=O)c1ccccc1 | 12.8% (inactive) | –
26 | Cc1cnc(C(=O)NCCc2ccc(S(=O)(=O)NC(=O)NC3CCCCC3)cc2)cn1 | 6.9% (inactive) | –
27 | CC(C)(Oc1ccc(C2CC2(Cl)Cl)cc1)C(=O)O (stereo not given) | 18.3% (inactive) | –
28 | CN(C)c1nc(N(C)C)nc(N(C)C)n1 | 9.05% [at 12.8 µM] (inactive) | –
29 | CC(=O)OCC(CCn1cnc2cnc(N)nc21)COC(C)=O | 4.66% (inactive) | –
30 | N[C@@H](Cc1c[nH]c2ccc(O)cc12)C(=O)O | 17% (inactive) | –
31 | O=c1c(O)c(-c2ccc(O)c(O)c2)oc2cc(O)cc(O)c12 | – | 1780 nM (active)
32 | CC[N+](CC)(CC)CCOc1cccc(OCC[N+](CC)(CC)CC)c1OCC[N+](CC)(CC)CC | 8.16% (inactive) | –
33 | NCCCCCC(=O)O | 15% [at 12.8 µM] (inactive) | –
34 | O=C1N(c2ccccc2)c2ccccc2C1(Cc1ccncc1)Cc1ccncc1 | -3.13% (inactive) | –
35 | Cc1cc(C(C)(C)C)c(O)c(C)c1CC1=NCCN1 | 15.1% (inactive) | –
36 | Nc1nc2c(ncn2COC(CO)CO)c(=O)[nH]1 | 3.23% [at 12.8 µM] (inactive) | –
37 | CN(C)C(=N)N=C(N)N | 2.17% [at 12.8 µM] (inactive) | –
38 | NC(=O)NO | 1.7% (inactive) | –
39 | NC12CC3CC(CC(C3)C1)C2 | 14.2% (inactive) | –
40 | CC(C)(C)C(=O)Oc1ccc(S(=O)(=O)Nc2ccccc2C(=O)NCC(=O)O)cc1 | 0.135% (inactive) | –
41 | NCCS(=O)(=O)O | 28.2% (inactive) | –
42 | CCCNCC(O)COc1ccccc1C(=O)CCc1ccccc1 (stereo not given) | – | 398 nM (active)
43 | O=C(c1ccc(F)cc1)C1CCN(CCn2c(=O)[nH]c3ccccc3c2=O)CC1 | 6.12% (inactive) | –
44 | Cn1cnc2c1c(=O)[nH]c(=O)n2C | 5.77% (inactive) | –
45 | C[C@](N)(Cc1ccc(O)c(O)c1)C(=O)O | 4.39% (inactive) | –

The compounds below were run on PC15 in the same assay as above. Conditions: P. falciparum in erythrocytes, SYBR Green DNA, 72 h; series mostly up to 28.7 µM; activity, negative = inhibition: at the top concentration.
Outline: as §1

Row | Compound | activity, negative = inhibition | Potency
46 | COc1ccc2[nH]cc(CCNC(C)=O)c2c1 | 4.02% (inactive) | –
47 | Clc1ccc2nsnc2c1NC1=NCCN1 | 9% (inactive) | –
48 | NC(=O)OCC(COC(N)=O)c1ccccc1 | 7.94% (inactive) | –
49 | Cc1cnc(C(=O)NCCc2ccc(S(=O)(=O)NC(=O)NC3CCCCC3)cc2)cn1 | 11.9% (inactive) | –
50 | CN(C)c1nc(N(C)C)nc(N(C)C)n1 | 1.92% [at 12.8 µM] (inactive) | –
51 | CC(=O)OCC(CCn1cnc2cnc(N)nc21)COC(C)=O | 10.1% (inactive) | –
52 | N[C@@H](Cc1c[nH]c2ccc(O)cc12)C(=O)O | 3.41% (inactive) | –
53 | CC[N+](CC)(CC)CCOc1cccc(OCC[N+](CC)(CC)CC)c1OCC[N+](CC)(CC)CC | 16.4% (inactive) | –
54 | NCCCCCC(=O)O | 17.1% [at 12.8 µM] (inactive) | –
55 | O=C1N(c2ccccc2)c2ccccc2C1(Cc1ccncc1)Cc1ccncc1 | 4.22% (inactive) | –
56 | Cc1cc(C(C)(C)C)c(O)c(C)c1CC1=NCCN1 | 1.42% (inactive) | –
57 | Nc1nc2c(ncn2COC(CO)CO)c(=O)[nH]1 | -0.475% [at 12.8 µM] (inactive) | –
58 | CN(C)C(=N)N=C(N)N | 8.79% [at 12.8 µM] (inactive) | –
59 | NC(=O)NO | 0.902% (inactive) | –
60 | CC(C)(C)C(=O)Oc1ccc(S(=O)(=O)Nc2ccccc2C(=O)NCC(=O)O)cc1 | 4.33% (inactive) | –
61 | NCCS(=O)(=O)O | 4.96% (inactive) | –
62 | CCCNCC(O)COc1ccccc1C(=O)CCc1ccccc1 (stereo not given) | – | 708 nM (active)
63 | O=C(c1ccc(F)cc1)C1CCN(CCn2c(=O)[nH]c3ccccc3c2=O)CC1 | 2.49% (inactive) | –
64 | Cn1cnc2c1c(=O)[nH]c(=O)n2C | 2.01% (inactive) | –
65 | C[C@](N)(Cc1ccc(O)c(O)c1)C(=O)O | 6.93% (inactive) | –
66 | NCCc1cnc[nH]1 | 26.2% (inactive) | –

The compounds below were run on PC26 in the same assay as above. Conditions: P. falciparum in erythrocytes, SYBR Green DNA, 72 h; series mostly up to 28.7 µM; activity, negative = inhibition: at the top concentration.
Outline: as §1

Row | Compound | activity, negative = inhibition | Potency
67 | COc1ccc2[nH]cc(CCNC(C)=O)c2c1 | 3.03% (inactive) | –
68 | Clc1ccc2nsnc2c1NC1=NCCN1 | -3.06% (inactive) | –
69 | NC(=O)OCC(COC(N)=O)c1ccccc1 | 9.22% (inactive) | –
70 | Cc1cnc(C(=O)NCCc2ccc(S(=O)(=O)NC(=O)NC3CCCCC3)cc2)cn1 | -4.01% (inactive) | –
71 | CC(C)(Oc1ccc(C2CC2(Cl)Cl)cc1)C(=O)O (stereo not given) | -2.4% (inactive) | –
72 | CN(C)c1nc(N(C)C)nc(N(C)C)n1 | -4.96% [at 12.8 µM] (inactive) | –
73 | CC(=O)OCC(CCn1cnc2cnc(N)nc21)COC(C)=O | -0.0233% (inactive) | –
74 | N[C@@H](Cc1c[nH]c2ccc(O)cc12)C(=O)O | 2.94% (inactive) | –
75 | CC[N+](CC)(CC)CCOc1cccc(OCC[N+](CC)(CC)CC)c1OCC[N+](CC)(CC)CC | -0.844% (inactive) | –
76 | NCCCCCC(=O)O | 0.289% [at 12.8 µM] (inactive) | –
77 | O=C1N(c2ccccc2)c2ccccc2C1(Cc1ccncc1)Cc1ccncc1 | -2.98% (inactive) | –
78 | Cc1cc(C(C)(C)C)c(O)c(C)c1CC1=NCCN1 | -0.964% (inactive) | –
79 | Nc1nc2c(ncn2COC(CO)CO)c(=O)[nH]1 | -3.43% [at 12.8 µM] (inactive) | –
80 | NC(=O)NO | -5.83% (inactive) | –
81 | NC12CC3CC(CC(C3)C1)C2 | 1.84% (inactive) | –
82 | CC(C)(C)C(=O)Oc1ccc(S(=O)(=O)Nc2ccccc2C(=O)NCC(=O)O)cc1 | 2.74% (inactive) | –
83 | Cc1ccc(-c2cc(C(F)(F)F)nn2-c2ccc(S(N)(=O)=O)cc2)cc1 | – | 9530 nM (active)
84 | NCCS(=O)(=O)O | -5.75% (inactive) | –
85 | CCCNCC(O)COc1ccccc1C(=O)CCc1ccccc1 (stereo not given) | – | 1690 nM (active)
86 | O=C(c1ccc(F)cc1)C1CCN(CCn2c(=O)[nH]c3ccccc3c2=O)CC1 | 0.663% (inactive) | –
87 | Cn1cnc2c1c(=O)[nH]c(=O)n2C | -19.1% (inactive) | –
88 | C[C@](N)(Cc1ccc(O)c(O)c1)C(=O)O | -3.83% (inactive) | –
89 | NCCc1cnc[nH]1 | 0.617% (inactive) | –
90 | Cn1ccc2cc3c(cc21)CCN3C(=O)Nc1cccnc1 | – | 13500 nM (active)

— PubChem BioAssay (NCATS)
